Measurements published in PubChem BioAssay (Tox21).
Several values for one entry are separate records, joined by “and”; a condition that tells them apart may be missing. Identical values can stand only once. Inconclusive results are not listed. Entries that show only a call come without a potency. Some compounds were tested as several samples or in several runs, with calls that do not always agree. Activity calls are given as the source filed them. Unless noted, calls come from the whole dose curve.

Tests used:
[1] = Nuclear factor erythroid 2-related factor 2/antioxidant responsive element (Nrf2/ARE) small molecule agonists: qHTS cell viability counter screen in human keratinocytes (AID 1919968; active = well fitted curve in the direction sought with a large enough effect in the repeat runs; an effect the other way counts as inactive or inconclusive; note: nearly all actives have a fitted effect of over 55% in size; note: potency is the fitted concentration of half-maximal effect)
Method in brief: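 Viability counter-screen: KeratinoSens reporter cells, DMSO-delivered compounds, 23 h at 37 C, CellTiter-Fluor fluorescence.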

[2] = Nuclear factor erythroid 2-related factor 2/antioxidant responsive element (Nrf2/ARE) small molecule agonists: luciferase reporter gene qHTS assay in human keratinocytes (AID 1919969); note: nearly all actives have a fitted effect of over 35% in size; note: potency is the fitted concentration of half-maximal effect
[3] = molecular target: Gonadotropin-releasing hormone receptor (Homo sapiens) (UniProt P30968); assay: Human gonadotropin-releasing hormone receptor (GnRHR) small molecule agonists, calcium flux assay in GnRHR-HEK293 cells (AID 1920063); note: nearly all actives have a fitted effect of over 35% in size
Chain of Gonadotropin-releasing hormone receptor (Homo sapiens) (P30968 whole entry, looked up): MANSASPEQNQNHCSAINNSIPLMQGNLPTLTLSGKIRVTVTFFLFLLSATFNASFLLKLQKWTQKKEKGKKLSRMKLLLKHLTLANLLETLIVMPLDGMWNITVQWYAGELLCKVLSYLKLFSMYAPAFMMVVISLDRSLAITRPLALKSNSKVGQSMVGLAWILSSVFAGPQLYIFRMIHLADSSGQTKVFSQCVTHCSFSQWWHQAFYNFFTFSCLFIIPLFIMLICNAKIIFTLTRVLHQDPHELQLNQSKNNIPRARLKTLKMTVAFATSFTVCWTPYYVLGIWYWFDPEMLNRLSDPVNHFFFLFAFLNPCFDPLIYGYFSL
Method in brief: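 Tox21-format agonist screen using human GnRHR-expressing HEK293 cells and a fluorescent calcium dye; kinetic 3-min fluorescence reading after compound addition, 15-point concentration series run in triplicate.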

[4] = molecular target: KiSS-1 receptor (Homo sapiens) (UniProt Q969F8); assay: Human kisspeptin (KISS1R) small molecule agonists, calcium flux assay in KISS1R-HEK293 cells (AID 1920064; active = well fitted curve in the direction sought with a large enough effect in the repeat runs; an effect the other way counts as inactive or inconclusive)
Chain of KiSS-1 receptor (Homo sapiens) (Q969F8 whole entry, looked up): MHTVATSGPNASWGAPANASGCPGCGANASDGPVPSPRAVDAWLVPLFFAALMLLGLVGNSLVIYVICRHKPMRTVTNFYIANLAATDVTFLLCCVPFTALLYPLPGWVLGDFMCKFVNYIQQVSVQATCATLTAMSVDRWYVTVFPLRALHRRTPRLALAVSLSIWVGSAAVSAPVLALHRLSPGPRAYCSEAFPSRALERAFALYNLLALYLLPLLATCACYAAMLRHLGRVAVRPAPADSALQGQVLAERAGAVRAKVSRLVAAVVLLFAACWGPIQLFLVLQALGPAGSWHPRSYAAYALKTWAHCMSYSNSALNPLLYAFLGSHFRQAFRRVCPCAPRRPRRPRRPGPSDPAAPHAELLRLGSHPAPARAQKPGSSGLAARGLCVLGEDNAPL
Method in brief: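 Intracellular calcium mobilization in KISS1R-HEK293 cells was recorded by fluorescence (Ex/Em 480/540) for 3 min following compound addition to cells pre-loaded 1 h with calcium dye.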

[5] = G protein-coupled receptor (GPCR) small molecule agonists, calcium flux assay: HEK293 wild type cell line counter screen (AID 1920065)
Method in brief: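 In this agonist-mode screen, ATP is the positive control and DMSO the vehicle. Cells grow 18 h before a 1 h dye incubation at 37 C; signal is taken at Ex/Em 480/540 over 3 min.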

[6] = p53 small molecule agonists, cell-based qHTS assay with rat liver microsomes: qHTS cell viability counter screen (AID 1963580); note: nearly all actives have a fitted effect of over 45% in size
Method in brief: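 Viability is assessed in parallel with the p53 reporter read: HCT-116 p53RE-bla cells receive compounds plus rat microsomes and NADPH (0.5 mg/mL final apiece), incubate 16 h at 37 C, and then CellTiter-Glo luminescence is recorded.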

[7] = p53 small molecule agonists, cell-based qHTS assay: qHTS cell viability counter screen (AID 1963581); note: nearly all actives have a fitted effect of over 45% in size
Method in brief: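 Compounds are pinned onto HCT-116 p53RE-bla cells and left 16 h at 37 C. Following the reporter FRET read, ATP is quantified by CellTiter-Glo luminescence after 30 min at room temperature.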

[8] = molecular target: 5-hydroxytryptamine receptor 2A (Homo sapiens) (UniProt P28223); assay: 5-hydroxytryptamine receptor 2A (HTR2A) small molecule antagonists, cell-based qHTS assay (AID 1963586); note: nearly all actives have a fitted effect of over 45% in size; note: potency is the fitted concentration of half-maximal effect
Chain of 5-hydroxytryptamine receptor 2A (Homo sapiens) (P28223 whole entry, looked up): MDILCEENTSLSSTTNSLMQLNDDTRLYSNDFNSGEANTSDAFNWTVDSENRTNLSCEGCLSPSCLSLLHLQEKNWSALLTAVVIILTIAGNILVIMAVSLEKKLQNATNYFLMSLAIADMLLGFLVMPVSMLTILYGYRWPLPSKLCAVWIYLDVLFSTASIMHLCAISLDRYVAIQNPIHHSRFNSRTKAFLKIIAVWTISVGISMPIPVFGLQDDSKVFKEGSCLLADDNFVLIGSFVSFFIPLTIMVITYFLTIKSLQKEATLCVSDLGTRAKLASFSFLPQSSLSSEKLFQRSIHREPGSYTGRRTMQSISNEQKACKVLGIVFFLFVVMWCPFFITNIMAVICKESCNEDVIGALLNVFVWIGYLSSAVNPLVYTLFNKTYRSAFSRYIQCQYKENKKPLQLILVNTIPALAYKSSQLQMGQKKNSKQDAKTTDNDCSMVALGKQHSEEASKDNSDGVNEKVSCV
Method in brief: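 Antagonist-mode intracellular calcium assay: DOI (4 nM) added after 5 min compound pre-incubation at room temperature to dye-loaded HTR2A-CHO cells. Fluorescence followed for 3 min, sampled every second.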

[9] = molecular target: 5-hydroxytryptamine receptor 2A (Homo sapiens) (UniProt P28223); assay: 5-hydroxytryptamine receptor 2A (HTR2A) small molecule agonists, cell-based qHTS assay (AID 1963587); note: nearly all actives have a fitted effect of over 30% in size
Method in brief: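 CHO cells stably expressing human HTR2A, plated 18 h, loaded with calcium dye 1 h at 37 C. Agonist mode: compounds added and intracellular calcium fluorescence recorded kinetically for 2 min at 1 sec intervals.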

[10] = molecular target: Muscarinic acetylcholine receptor M1 (Homo sapiens) (UniProt P11229); assay: Cholinergic receptor muscarinic 1 (CHRM1) small molecule antagonists, cell-based qHTS assay (AID 1963588); note: nearly all actives have a fitted effect of over 40% in size
Chain of Muscarinic acetylcholine receptor M1 (Homo sapiens) (P11229 whole entry, looked up): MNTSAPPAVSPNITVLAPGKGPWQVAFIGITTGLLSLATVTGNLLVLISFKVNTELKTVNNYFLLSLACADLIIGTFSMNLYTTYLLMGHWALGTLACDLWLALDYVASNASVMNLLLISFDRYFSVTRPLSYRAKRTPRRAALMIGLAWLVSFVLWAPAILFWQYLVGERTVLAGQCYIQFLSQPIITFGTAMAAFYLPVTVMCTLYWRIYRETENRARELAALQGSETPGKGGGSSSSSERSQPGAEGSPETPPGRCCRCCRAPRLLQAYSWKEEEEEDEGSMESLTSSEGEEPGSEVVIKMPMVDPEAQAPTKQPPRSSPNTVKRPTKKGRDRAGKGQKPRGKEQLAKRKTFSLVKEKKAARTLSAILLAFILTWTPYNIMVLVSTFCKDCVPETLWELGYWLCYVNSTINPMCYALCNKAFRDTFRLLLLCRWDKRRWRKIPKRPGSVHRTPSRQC
Method in brief: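 CHRM1-CHO calcium-flux assay, antagonist mode. Cells were seeded 18 h, dye-loaded 1 h at 37 C and given compound for 5 min at RT, then acetylcholine was added at 50nM. FDSS fluorescence was read 3 min; 15 concentrations, three runs.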

[11] = molecular target: Muscarinic acetylcholine receptor M1 (Homo sapiens) (UniProt P11229); assay: Cholinergic receptor muscarinic 1 (CHRM1) small molecule agonists, cell-based qHTS assay (AID 1963589); note: nearly all actives have a fitted effect of over 35% in size
Method in brief: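 Stable CHRM1-CHO cells (human receptor) were incubated 18 h, dye-loaded for 1 h at 37 C and exposed to test compounds for agonist activity, with calcium-dependent fluorescence followed kinetically.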

[12] = cAMP Responsive Elements (CRE) small molecule agonists, cell-based qHTS assay (AID 1963590)
Method in brief: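 FRET-based beta-lactamase readout (LiveBLAzer B/G, 2 h RT) quantified CRE activation in HEK 293T CRE-bla cells after 3 h treatment with DMSO-dissolved compounds.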

[13] = cAMP Responsive Elements (CRE) small molecule antagonists, cell-based qHTS assay (AID 1963591; active = well fitted inhibition curve with a large enough effect in the signal ratio in the repeat runs, not every such curve was filed as active; the % refers to the signal ratio)
Method in brief: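 qHTS in CRE-bla HEK 293T cells: compound in DMSO, then 0.25 uM NKH477 (final), 3 h at 37 °C/5% CO2; beta-lactamase FRET read-out after 2 h substrate incubation.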

[14] = molecular target: Beta-2 adrenergic receptor (Homo sapiens) (UniProt P07550); assay: Adrenergic beta2 receptor (ADRB2) small molecule antagonists, cell-based qHTS assay (AID 1963592); note: series mostly up to about 92 µM; nearly all actives have a fitted effect of over 50% in size
Chain of Beta-2 adrenergic receptor (Homo sapiens) (P07550 whole entry, looked up): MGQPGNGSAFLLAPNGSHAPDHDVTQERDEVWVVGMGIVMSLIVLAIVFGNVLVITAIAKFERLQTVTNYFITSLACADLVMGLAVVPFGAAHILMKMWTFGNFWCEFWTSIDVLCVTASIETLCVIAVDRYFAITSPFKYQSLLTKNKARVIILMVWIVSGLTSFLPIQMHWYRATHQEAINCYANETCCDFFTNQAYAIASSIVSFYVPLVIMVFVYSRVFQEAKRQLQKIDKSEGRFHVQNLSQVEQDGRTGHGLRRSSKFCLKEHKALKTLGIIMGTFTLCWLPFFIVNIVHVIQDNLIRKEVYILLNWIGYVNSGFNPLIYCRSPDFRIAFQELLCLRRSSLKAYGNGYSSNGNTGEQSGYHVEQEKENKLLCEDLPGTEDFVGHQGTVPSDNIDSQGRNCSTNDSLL
Method in brief: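 Cells (CHO, stable ADRB2 overexpression) incubated 18-20hr at 37C; compounds added from DMSO; agonist mix (1nM isoproterenol, 100uM IBMX, 25uM Ro-20-1724) added; 0.5hr RT; d2-cAMP and anti-cAMP-cryptate added; 1hr RT; 665/615 nm read.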

[15] = molecular target: Beta-2 adrenergic receptor (Homo sapiens) (UniProt P07550); assay: Adrenergic beta2 receptor (ADRB2) small molecule agonists, cell-based qHTS assay (AID 1963593);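 note: CHO cells stably overexpressing human ADRB2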
Method in brief: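 CHO cells stably over-expressing ADRB2 were plated overnight at 37C, then dosed with compounds plus a stimulation mix containing 100uM IBMX and 25uM Ro-20-1724 for 0.5hr at room temperature. cAMP was measured by HTRF competition, 1hr.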

[16] = molecular target: D(2) dopamine receptor (Homo sapiens) (UniProt P14416); assay: Dopamine D2 receptor (DRD2) small molecule agonists, cell-based qHTS assay (AID 1963594); note: nearly all actives have a fitted effect of over 35% in size
Chain of D(2) dopamine receptor (Homo sapiens) (P14416 whole entry, looked up): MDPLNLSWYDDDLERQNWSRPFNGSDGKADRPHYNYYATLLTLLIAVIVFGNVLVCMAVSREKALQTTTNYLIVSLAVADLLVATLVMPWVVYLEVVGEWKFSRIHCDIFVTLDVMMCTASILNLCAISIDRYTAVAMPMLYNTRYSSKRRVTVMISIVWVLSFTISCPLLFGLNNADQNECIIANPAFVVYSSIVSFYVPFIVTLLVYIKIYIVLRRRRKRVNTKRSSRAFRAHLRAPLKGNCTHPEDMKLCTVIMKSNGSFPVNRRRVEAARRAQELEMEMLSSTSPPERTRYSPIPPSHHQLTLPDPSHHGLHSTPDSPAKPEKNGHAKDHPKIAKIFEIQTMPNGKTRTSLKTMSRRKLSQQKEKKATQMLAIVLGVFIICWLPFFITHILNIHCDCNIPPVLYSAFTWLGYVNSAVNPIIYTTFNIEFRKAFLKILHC
Method in brief: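 HEK293 cells stably expressing human DRD2, pre-treated with PDE inhibitor Ro20-1724 (0.1 mM final) and compound 10 min at room temperature, then stimulated with NKH477 (200nM […]) for 30 min. cAMP read by HTRF (665/620 nm).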

[17] = molecular target: D(2) dopamine receptor (Homo sapiens) (UniProt P14416); assay: Dopamine D2 receptor (DRD2) small molecule antagonists, cell-based qHTS assay (AID 1963595; active = well fitted inhibition curve with a large enough effect in the signal ratio in the repeat runs, with a control signal flat; the % refers to the signal ratio)
Method in brief: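 Readout: HTRF cAMP, cAMP-d2 competing with cellular cAMP for anti-cAMP cryptate, read after 1 h. Cells: DRD2-HEK293. Conditions: 0.1 mM Ro20-1724, 12 nM quinpirole, 200 nM NKH477, 30 min RT.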

[18] = p53 small molecule agonists, cell-based qHTS assay with rat liver microsomes (AID 1963578)
Method in brief: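 Cells carrying a p53 response element–beta-lactamase reporter were plated and rested 5 h, then dosed with compound in DMSO plus rat liver microsomes and NADPH, each at 0.5 mg/mL final. After 16 h at 37 C, LiveBLAzer substrate was added for 2 h.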

[19] = p53 small molecule agonists, cell-based qHTS assay with human liver microsomes: qHTS cell viability counter screen (AID 1963579); note: nearly all actives have a fitted effect of over 45% in size
Method in brief: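 Cytotoxicity counter screen: p53RE-bla, 4,000 cells/well; 5 h settle, 37 C/5% CO2; cpd + HLM 0.5 mg/mL + NADPH 0.5 mg/mL (final); 16 h, 37 C; CellTiter-Glo, 30 min RT, luminescence.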

[20] = p53 small molecule agonists, cell-based qHTS assay (AID 1963582; active = well fitted activation curve with a large enough effect in the signal ratio in the repeat runs, not every such curve was filed as active; the % refers to the signal ratio; note: potency is the fitted concentration of half-maximal effect)
Method in brief: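 Agonist activity was scored from beta-lactamase FRET fluorescence in p53RE-bla cells treated 16 h at 37 C with compounds in DMSO, substrate incubation being 2 h at room temperature.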

| SMILES | Potency [1] | Potency [2] | Potency [3] | Potency [4] | Potency [5] | Potency [6] | Potency [7] | Potency [8] | Potency [9] | Potency [10] | Potency [11] | Potency [12] | Potency [13] | Potency [14] | Potency [15] | Potency [16] | Potency [17] | Potency [18] | Potency [19] | Potency [20] |
| --- | --- | --- | --- | --- | --- | --- | --- | --- | --- | --- | --- | --- | --- | --- | --- | --- | --- | --- | --- | --- |
| CCCOCC(C)O (stereo not drawn) | inactive | inactive | inactive | inactive | inactive | inactive | inactive | inactive | inactive | inactive | inactive | inactive | inactive | inactive | inactive | inactive | inactive | – | – | – |
| c1ccc2cc(Nc3ccc(Nc4ccc5ccccc5c4)cc3)ccc2c1 | inactive | inactive | inactive | inactive | – | inactive | inactive | inactive | inactive | inactive | inactive | inactive | inactive | – | inactive | inactive | inactive | inactive | inactive | – |
| O=C(C1CCCCC1)N1CC(=O)N2CCc3ccccc3C2C1 (stereo not drawn) | inactive | inactive | inactive | inactive | inactive | – | – | – | – | – | – | – | – | inactive | – | inactive | inactive | – | – | – |
| Cc1cn([C@H]2C=C[C@@H](CO)O2)c(=O)[nH]c1=O | inactive | inactive | inactive | inactive | inactive | inactive | inactive | – | – | – | – | inactive | inactive | – | inactive | inactive | inactive | – | inactive | – |
| Cc1ccc(S(=O)(=O)NC(=O)NN2CCCCCC2)cc1 | inactive | inactive | inactive | inactive | inactive | inactive | inactive | – | – | – | – | – | inactive | inactive | inactive | – | inactive | – | inactive | – |
| C[Si]1(C)O[Si](C)(C)O[Si](C)(C)O[Si](C)(C)O1 | inactive | inactive | inactive | inactive | – | inactive | inactive | – | inactive | inactive | inactive | inactive | inactive | inactive | inactive | inactive | inactive | inactive | inactive | inactive |
| O=C1C(c2[nH]c3ccccc3c2O)=Nc2ccccc21 | inactive | inactive | inactive | inactive | – | – | inactive | inactive | inactive | inactive | inactive | inactive | inactive | inactive | inactive | inactive | inactive | inactive | inactive | inactive |
| CN1C(=O)CC[C@H]1c1cccnc1 | inactive | inactive | inactive | inactive | – | inactive | inactive | inactive | inactive | – | inactive | inactive | inactive | inactive | inactive | – | – | inactive | inactive | inactive |
| O=c1n(CC2CO2)c(=O)n(CC2CO2)c(=O)n1CC1CO1 (stereo not drawn) | inactive | 60.8 µM (active) and 68.6 µM (active) | inactive | inactive | – | inactive | inactive | inactive | inactive | inactive | inactive | – | – | inactive | – | inactive | inactive | inactive | inactive | 18.1 µM (active) and 20.4 µM (active) |
| F[B-](F)(F)F | inactive and 31.1 µM (active) | inactive | inactive | inactive | inactive | – | – | inactive | inactive | inactive | inactive | inactive | inactive | inactive | inactive | inactive | – | – | inactive | – |
| N=C(N)c1ccc(OCCCCCOc2ccc(C(=N)N)cc2)cc1 | inactive | inactive | inactive | inactive | inactive | – | inactive | – | – | – | – | inactive | inactive | inactive | inactive | inactive | inactive | – | inactive | – |
| O=C(OCCOCCOC(=O)c1ccccc1)c1ccccc1 | inactive | inactive | inactive | inactive | – | inactive | inactive | inactive and 7.5 nM (active) | inactive | – | inactive | inactive | inactive | inactive | – | inactive | – | inactive | inactive | inactive |
| O=Nc1ccc(O)cc1 | inactive | inactive | inactive | inactive | inactive | – | inactive | inactive | inactive | inactive | inactive | inactive | inactive | inactive | inactive | inactive | inactive | – | inactive | – |
| CC(C)(N)CO | inactive | inactive | inactive | inactive | – | inactive | inactive | inactive | inactive | inactive | inactive | inactive | inactive | inactive | – | inactive | inactive | inactive | inactive | – |
